Values joined by “and” are separate entries in the source; they are usually repeats but may differ in a detail not shown here. Equal values may be shown once. In all, about 430,000 compounds went through this assay and about 2,600 (0.6%) were called active. No stated cut-off is given here; in the data, active means inhibition mostly above about 37% (no sharp cut-off); inactive means mostly below about 20%. Many of the other results were omitted from the sample, so actives are more common in it than they were.

The test system of this assay is PriA–SSB C-terminal tail interaction (Klebsiella pneumoniae). Put plainly: inhibitors of Klebsiella pneumoniae PriA binding to SSB C-terminal tail, primary screen, biochemical, AlphaScreen (AID 1272365).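 Further: plate controls were negative control peptide for no effect and reference peptide for full effect.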 The following applies: AlphaScreen SSBct-PriA binding, biotinylated peptide; at 33 µM, stronger effect = higher value.
With `Cc1cc(OC2CN(C(=O)C(C)(C)Oc3ccc(Cl)cc3)C2)cc(=O)n1C`, the inhibition was -5% (inactive). For `CCOc1ccc2nc(N(CCN(C)C)C(=O)c3ccc4ccccc4c3)sc2c1`, the inhibition is 14.2% (inactive) and 45% (active). In the case of `O=C(Cc1ccc(F)cc1)NCC1(c2ccsc2)CCCC1`, the inhibition was -6% (inactive). In the case of `CC(C)CCN1C(=O)C(C)(C)COc2cc(NC(=O)CN3C(=O)c4ccccc4C3=O)ccc21`, the inhibition was -6% (inactive). `COc1cc(Nc2ccc(NS(=O)(=O)c3ccccc3Cl)cc2)nc(C)n1`: the inhibition was 5% (inactive).

For the compound `CCSc1ccccc1C(=O)N1CCN(C(=O)C2CC2c2ccccc2)CC1` (stereo not drawn), the inhibition was -7% (inactive). With `CCCN1CCCc2cc(CCNC(=O)C(=O)Nc3ccc(OC(F)(F)F)cc3)ccc21`, the inhibition was -6% (inactive).

Turning to `CN1CCCc2cc(CCNC(=O)C(=O)Nc3ccc4c(c3)OCCO4)ccc21`, the inhibition was -11% (inactive).

For `Cc1cc(F)ccc1S(=O)(=O)N1CCCOC1CNC(=O)C(=O)NCCC1=CCCCC1` (stereo not drawn), the inhibition was 2.41% (inactive).

As to `Cc1cc(C)cc(NC(=O)N2CCN(c3ccc4nnc(C5CC5)n4n3)CC2)c1`, the inhibition was -16% (inactive).

`COCCN1CCCc2ccc(NS(=O)(=O)c3ccc(C)c(Cl)c3)cc21`: the inhibition is 54% (active).

For `COc1ncc(Br)c2ncccc12`, the inhibition was -7% (inactive). In the case of `Cn1c(Nc2ccccc2)cc(=O)n(C)c1=O`, the inhibition was 43.6% (active). Regarding `CSc1cccc(-c2nnc(NC(=O)c3ccc(Cl)s3)o2)c1`, the inhibition is 11% (inactive) and 4% (inactive). In the case of `O=C(C1CC=CCC1)N1CCCC(S(=O)(=O)c2ccc(F)cc2)C1` (stereo not drawn), the inhibition was -14% (inactive). In the case of `CCCN(CCC)C(=O)Cn1c(=O)c2ccccc2n2c(=S)sc(-c3cccc(C)c3)c12`, the inhibition was 7% (inactive). Consider `Cc1cc([N+](=O)[O-])c(NC2CCCCC2)c([N+](=O)[O-])c1`, for which the inhibition is 80.5% (active). `CC(=O)c1ccc(S(=O)(=O)N2CC(S(=O)(=O)c3ccc(Cl)cc3)C2)cc1`: the inhibition is -15% (inactive).

In the case of `COc1ccc(C(=O)C=C(C)NCc2ccc3c(c2)OCO3)cc1`, the inhibition is 12.8% (inactive). Under `Cc1ccccc1C(=O)NCC(c1ccco1)N1CCc2ccccc21` (stereo not drawn) stands -7.16% (inactive); under `CCOc1cc(-c2nnc(NC(=O)c3cc(Cl)ccc3Cl)o2)cc(OCC)c1OCC`, 0% (inactive); under `CCOC(=O)c1c(-c2ccc(F)cc2)csc1NC(=O)CSc1n[nH]c(N)n1`, 9% (inactive). The value for `O=C(c1ccc(-c2cccs2)cc1)N1CC(Oc2nccs2)C1` was -9% (inactive). Take `O=C(Nc1ccc(OC(F)(F)F)cc1)C(=O)Nc1ccccc1[N+](=O)[O-]`: the inhibition was 4% (inactive). In the case of `CSc1ccc(C=NNC(=O)CNc2ccc3ccccc3c2)cc1`, the inhibition was 47.7% (active). Under `CCOc1ccc(C(=O)NCCNC(=O)c2ccc(NC(C)=O)cc2)cc1OCC` stands -15% (inactive). With `CN(C)c1ccc(/C=N\NC(=O)c2ccccc2O)cc1`, the inhibition is -18% (inactive). Under `O=C(CSc1ccc(-c2ccccn2)nn1)Nc1ccccc1` stands 90.4% (active); under `Cc1c(CCOC(=O)CC23CC4CC(CC(C)(C4)C2)C3)sc[n+]1Cc1ccc([N+](=O)[O-])cc1`, 6.21% (inactive).

In the case of `C(#Cc1ccc2noc(-c3ccccc3)c2c1)c1ccccc1`, the inhibition was -6% (inactive). As for `Cc1cc(-c2nnc(NC(=O)c3ccc(C(=O)c4ccccc4)cc3)o2)nn1C`, the inhibition is 3% (inactive). For the compound `O=C(COc1ccccc1)N1CCN(c2ccc(-c3ccco3)nn2)CC1`, the inhibition is -12% (inactive). Under `COc1ccc(OC)c2sc(N(CCCN3CCOCC3)C(=O)c3cc(C)no3)nc12` stands 3% (inactive). `Brc1cccc(-c2nnc3n2CCC3)c1`: the inhibition is -16.1% (inactive).

On to `CCOc1ccccc1C(=O)N1CCC(Oc2cccc(C)n2)CC1`, for which the inhibition is -8% (inactive). Under `Oc1c(CN2CCOCC2)ccc(CN2CCOCC2)c1O` stands -7.99% (inactive); under `Cc1ccc(Nc2nc(-c3ccccn3)cs2)cc1C`, 108% (active). Regarding `COc1ccc(C=Nc2cccc3ncccc23)cc1`, the inhibition was 86.5% (active). On to `c1cncc(-c2nnc3sc(-c4cc5ccccc5o4)nn23)c1`, for which the inhibition is -28% (inactive). Under `CN(C)[C@@H](CNC(=O)C(=O)Nc1ccc(F)c(Cl)c1)c1ccco1` stands -17% (inactive); under `CS(=O)(=O)N1CCCC1C(=O)Nc1nc2c(F)cc(F)cc2s1` (stereo not drawn), 5% (inactive); under `CCCOc1ccc(-c2nc(C#N)c(N3CCCCC3)o2)cc1`, 90% (active). Consider `CCOc1cc(C=NNC(=O)c2cccc(S(=O)(=O)N3CCOCC3)c2)ccc1OCC(=O)N(C)C`, for which the inhibition is -12.5% (inactive). Under `CC(=NNC(=O)c1c[nH]c2ccccc12)c1ccccn1` stands 75.7% (active); under `COc1cc2nc(SCc3cc(=O)n4cc(Cl)ccc4n3)n3nc(C)nc3c2cc1OC`, -5% (inactive); under `CCc1ccc2nc(Nc3nc4ccc(NC(C)=O)cc4s3)sc2c1`, 2% (inactive). Regarding `CCCCn1c(NS(=O)(=O)c2ccc(Cl)cc2)c(S(=O)(=O)c2ccc(C)cc2)c2nc3ccccc3nc21`, the inhibition is 54.8% (inactive). On to `C=CC(=O)Nc1ccc(Nc2ccnc(Nc3ccc(N4CCN(C)CC4)cc3)n2)cc1`, for which the inhibition is 56.7% (active).

For the compound `Cc1csc(OCC(=O)Nc2ccc(C)c(C)c2)n1`, the inhibition is -9.32% (inactive). As for `O=[N+]([O-])c1ccccc1Nc1ccc(O)cc1`, the inhibition was 46.7% (active).

Regarding `O=C(NCCCn1ncccc1=O)c1cccc(C(F)(F)F)c1`, the inhibition is -10% (inactive). In the case of `CCc1nc2ccccc2c(=O)n1N=Cc1ccc(OC)cc1`, the inhibition was 4.76% (inactive). As to `Cc1cc(C(=O)NCC2CCCN2c2ccccc2)no1` (stereo not drawn), the inhibition was 0% (inactive). As for `CC(=O)c1c(C)n(-c2ccc(N(C)C)cc2)c2ccc(OCC(N)=O)cc12`, the inhibition was -18.2% (inactive). Take `CC(C)n1cnc2c(NCc3ccccc3)cc(OCC3CCN(C)CC3)cc21`: the inhibition is 53.1% (active).

Take `COC[C@@](C)(O)CNS(=O)(=O)c1ccccc1OC`: the inhibition is -2% (inactive). Regarding `Cc1ccc(NC(=O)COC(=O)CCc2nc3ccccc3n2-c2ccccc2)c(C)c1`, the inhibition was 4.81% (inactive). `O=C(O)C(NC(=O)c1ccc(Cl)cc1)=C(Cl)Cl`: the inhibition is -6% (inactive).

Consider `CSCC(C)(O)CNS(=O)(=O)c1cccc2ccccc12` (stereo not drawn), for which the inhibition was -6% (inactive). Take `Cn1c(=O)c2nc(SCC(=O)Nc3ccc(F)c([N+](=O)[O-])c3)n(C)c2n(C)c1=O`: the inhibition is -5% (inactive).

Consider `CCc1nc(-c2ccc(N3CCN(C(=O)c4cc5cccc(OC)c5o4)CC3)nc2)no1`, for which the inhibition was -1% (inactive). For `COc1ccc(-c2noc(CN3N=NC4C(=O)N(c5ccc(C)c(F)c5)C(=O)C43)n2)c(OC)c1` (stereo not drawn), the inhibition was 6% (inactive).

As for `O=C(Nc1nnc(C2CCCO2)o1)c1sc2ccccc2c1Cl` (stereo not drawn), the inhibition was 34% (inactive).

`C=CCn1c(N=Cc2ccc(OC)cc2)nc2ccccc21`: the inhibition is 10.8% (inactive). `NC(=NOC(=O)C1CCCCC1)c1ccc(Br)cc1`: the inhibition is -26.4% (inactive). Turning to `Cc1cc(OCC(=O)NC2CCN(C)CC2)ccc1[N+](=O)[O-]`, the inhibition was -23% (inactive). Consider `COc1ccc2c(c1)C(C)=CC(C)(C)N2C(=O)Nc1ccccc1`, for which the inhibition was 38.4% (active). Under `Cc1cnc2n(c1=O)C[C@H](C(=O)Nc1ccc(OC(F)(F)F)cc1)CS2` stands -1% (inactive).

On to `Clc1ccc(CN2CCCCCC2)cc1Cl`, for which the inhibition was -4.06% (inactive). The value for `COCCN1CCCc2ccc(NC(=O)c3ccc(OC)cc3)cc21` was 45% (inactive). Consider `O=C(Cc1csc(Nc2ccc(OC(F)(F)F)cc2)n1)NCc1ccco1`, for which the inhibition is -4% (inactive). As to `CC(C)C(=NNC(=O)Nc1ccccc1)c1ccccc1`, the inhibition is -2.11% (inactive). On to `COc1ccc(OCC(=O)NN=C(C)CC(=O)Nc2ccc(OC)cc2[N+](=O)[O-])cc1`, for which the inhibition was -8.04% (inactive). On to `CC(C)C(NC(=O)c1ccc([N+](=O)[O-])cc1)c1nc2ccccc2[nH]1` (stereo not drawn), for which the inhibition was -6% (inactive). Consider `c1ccc(OCc2nc(-c3ccccn3)n[nH]2)cc1`, for which the inhibition was 104% (active). Take `CCOC(=O)c1ccccc1NC(=O)Cn1cnc2c(cnn2-c2ccc(C)cc2C)c1=O`: the inhibition was 20% (inactive).

Take `Cc1ccc(SCCC(=O)Nc2nc(-c3ccc4c(c3)OCCO4)cs2)cc1`: the inhibition is 8% (inactive).

As for `Cc1nnc(NC(=O)CSc2nnc(-c3ccccc3C)o2)s1`, the inhibition is 11% (inactive). Take `O=C(NCc1ccco1)C(=O)Nc1c2c(nn1-c1ccc(F)cc1)CSC2`: the inhibition is -7% (inactive). The value for `O=C(NCc1cncc(-c2cccs2)c1)c1ccc2ncsc2c1` was -4% (inactive); that for `Cc1ccc2c(c1)C1CN(C)CCC1N2C(=O)c1ccccc1NS(=O)(=O)c1ccc(F)cc1C` (stereo not drawn) was -3.86% (inactive); that for `Cc1ccc2nc3sc(Nc4ccc(C)c(Cl)c4)nn3c(=O)c2c1` was -4% (inactive). In the case of `N#CC1=C(N)Oc2c(sc3ccccc23)C1c1ccco1` (stereo not drawn), the inhibition is 2.22% (inactive). Turning to `O=[N+]([O-])c1ccccc1NCc1ccccc1Cl`, the inhibition is -2.79% (inactive). Take `COc1ccc(-c2nc3n(c2Br)CCC3)cc1`: the inhibition was 18.6% (inactive). The value for `Cc1ccc2c(c1)C1CN(C)CCC1N2S(=O)(=O)c1ccc(Oc2ccc([N+](=O)[O-])cc2)cc1` (stereo not drawn) was 17.5% (inactive). On to `NC(=O)CSc1ccc2nnc(-c3ccccn3)n2n1`, for which the inhibition is 72% (active). For the compound `COc1ccc(OC)c(C(=O)Nc2ccc3nc(N4CCN(C)CC4)sc3c2)c1`, the inhibition is 6% (inactive) and -21% (inactive). Take `CSc1ccc(NC(=O)c2ccccc2F)nn1`: the inhibition is 2% (inactive). Under `COc1ccc(C(=O)CSc2nccn(-c3ccc(C)cc3)c2=O)cc1` stands 8% (inactive); under `CCOc1ccc(-c2cn(S(=O)(=O)c3cccc4nsnc34)nc2N)cc1`, 40.5% (active); under `c1ccc(-c2cn3c(n2)CCc2ccc4cccnc4c2-3)cc1`, 39.4% (active).

Regarding `CSc1ccc(-c2ccccn2)nn1`, the inhibition is 148% (active).
